Compounds without any hit were thinned out: in the full panel of roughly 83,000, 20% have a hit.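 Treatment: one concentration, 48 hours, 96-well format. Scoring: percent growth, with anything below 10 considered active.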 Values without a mark were called inactive. Activity calls are given as the source filed them.

The assay has as its system HL-60(TB) leukemia. The experiment in a line: NCI-60 one-dose screen, 48 h (100 = growth as untreated, 0 = no growth, -100 = all killed). As to conditions: 10 µM unless noted.
Turning to `COc1cc(-c2ccc3ncnc(N4CCc5ccc(Cl)cc54)c3c2)cnc1Cl`, the growth is -8.13% (active).

`COc1ccc(C2CC(c3ccc(S(=O)(=O)NCCNc4nc(Nc5ccc(F)cc5)nc(N(C)C)n4)cc3)=Nc3c(N)nc(N)nc3N2)cc1` (stereo not given): the growth is 52.5%.

As for `Cc1ccc2sc3c(c2c1)Oc1nc[nH]c(=O)c1C3c1cccc(F)c1` (stereo not given), the growth was 99.3%.

On to `Cc1cc(C)nc(NS(=O)(=O)c2ccc(N/C(N)=N/c3nccc(-c4cccs4)n3)cc2)n1`, for which the growth was 1.77% (active).

On to `CC1(C)[C@@H](NCO)CC[C@]2(C)[C@H]3C(=O)C=C4[C@@H]5C[C@](C)(CO)CC[C@]5(C)CC[C@@]4(C)[C@]3(C)CC[C@@H]12`, for which the growth was 58.2%.

The values are drawn from PubChem BioAssay (NCI).
